We go through 30 compounds from PubChem BioAssay (NCATS).

Records with an inconclusive call do not appear. Active and inactive are the calls of the source. Calls come from the whole dose curve; as a rule, active = well fitted inhibition curve with a large enough effect; inconclusive = small, poorly fitted or top-dose-only effect; inactive = flat fitted curve, though single readings scatter.
Potency is the fitted concentration of half-maximal effect.

One assay has as its system CP325. The assay is described as follows: qHTS profiling for inhibitors of Plasmodium falciparum proliferation (AID 504749).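 For activity, negative = inhibition: 0% = DMSO vehicle and full inhibition = artemisinin control.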 Note: nearly all actives have a fitted effect of over 60% in size. To be noted: P. falciparum in erythrocytes, SYBR Green DNA, 72 h; series mostly up to 28.7 µM; activity, negative = inhibition: at the top concentration. The essentials:
(§1)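 Readout was DNA-dye fluorescence from lysed cultures, ex 485/em 535 nm. Parasitized red cells had grown 72 h with compound; data scaled between 0.29 uM artemisinin and DMSO wells and corrected using vehicle-only plates.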
For orientation: Quantitative high-throughput screening tests each substance at several concentrations.
In the case of `NCC(=O)CCC(=O)O`, the “activity, negative = inhibition” value was 1.14% (inactive).

`COc1ccc2[nH]c(S(=O)Cc3ncc(C)c(OC)c3C)nc2n1` (stereo not drawn): the “activity, negative = inhibition” value is -0.437% (inactive).

In the case of `CC(CN1c2ccccc2Sc2ccccc21)N(C)C` (stereo not drawn), the “activity, negative = inhibition” value was 1.64% (inactive).

As for `OCc1cc(C(O)CNCCCCCCOCCCCc2ccccc2)ccc1O` (stereo not drawn), the “activity, negative = inhibition” value was -13% (inactive).

`NC1CCN(c2cccc(Cl)n2)CC1`: the “activity, negative = inhibition” value is -22% (inactive).

For `C#CCN(C)Cc1ccccc1`, the “activity, negative = inhibition” value was -0.0706% [at 12.8 µM] (inactive).

Regarding `CCOC(CN1CCN(CC(C)C(=O)c2ccccc2)CC1)c1ccccc1` (stereo not drawn), the “activity, negative = inhibition” value was -18.9% (inactive).

As for `O=C1c2c(O)cccc2Cc2cccc(O)c21`, the “activity, negative = inhibition” value is -2.27% (inactive).

In the case of `c1ccc(CN(CC2=NCCN2)c2ccccc2)cc1`, the “activity, negative = inhibition” value was -15.6% (inactive).

For the compound `CCCCN1CCCC[C@H]1C(=O)Nc1c(C)cccc1C`, the “activity, negative = inhibition” value is -18.9% (inactive).

As for `CN1CCCCC1CCN1c2ccccc2Sc2ccc(S(C)=O)cc21` (stereo not drawn), the “activity, negative = inhibition” value was -23.8% (inactive).

Turning to `CC(C(O)c1ccc(O)cc1)N1CCC(Cc2ccccc2)CC1` (stereo not drawn), the Potency was 15.1 µM (active).

Consider `CCCn1cnc2c1c(=O)n(CCCCC(C)=O)c(=O)n2C`, for which the “activity, negative = inhibition” value is -3.23% (inactive).

Regarding `CN1CCN(C2Cc3ccccc3Sc3ccc(Cl)cc32)CC1` (stereo not drawn), the “activity, negative = inhibition” value was -13.1% (inactive).

With `CCOc1nc2cccc(C(=O)O)c2n1Cc1ccc(-c2ccccc2-c2nn[nH]n2)cc1`, the “activity, negative = inhibition” value is -3.79% (inactive).

In another assay the test system is CP329. Described as above. To be noted: P. falciparum in erythrocytes, SYBR Green DNA, 72 h; series mostly up to 28.7 µM; activity, negative = inhibition: at the top concentration. The essentials: as §1
For `NCC(=O)CCC(=O)O`, the “activity, negative = inhibition” value was 2.67% (inactive).

For the compound `COc1ccc2[nH]c(S(=O)Cc3ncc(C)c(OC)c3C)nc2n1` (stereo not drawn), the “activity, negative = inhibition” value is -4.92% (inactive).

Consider `CNCCC(Oc1ccc(C(F)(F)F)cc1)c1ccccc1` (stereo not drawn), for which the “activity, negative = inhibition” value is -15.5% (inactive).

Turning to `CC(CN1c2ccccc2Sc2ccccc21)N(C)C` (stereo not drawn), the “activity, negative = inhibition” value is 0.481% (inactive).

Consider `OCc1cc(C(O)CNCCCCCCOCCCCc2ccccc2)ccc1O` (stereo not drawn), for which the “activity, negative = inhibition” value is -9% (inactive).

Consider `NC1CCN(c2cccc(Cl)n2)CC1`, for which the “activity, negative = inhibition” value is -19.3% (inactive).

On to `C#CCN(C)Cc1ccccc1`, for which the “activity, negative = inhibition” value was 5.71% [at 12.8 µM] (inactive).

`CCOC(CN1CCN(CC(C)C(=O)c2ccccc2)CC1)c1ccccc1` (stereo not drawn): the “activity, negative = inhibition” value is -22.9% (inactive).

As to `NC(=O)N/N=C/c1ccc([N+](=O)[O-])o1`, the “activity, negative = inhibition” value was -21.6% (inactive).

In the case of `O=C1c2c(O)cccc2Cc2cccc(O)c21`, the “activity, negative = inhibition” value was -1.51% (inactive).

Take `c1ccc(CN(CC2=NCCN2)c2ccccc2)cc1`: the “activity, negative = inhibition” value was -28.7% (inactive).

Consider `[Cl][In]([Cl])[Cl]`, for which the “activity, negative = inhibition” value was -5.12% (inactive).

As to `CN(C)CCN(Cc1ccccc1)c1ccccn1`, the “activity, negative = inhibition” value was -12.4% (inactive).

With `CCCCN1CCCC[C@H]1C(=O)Nc1c(C)cccc1C`, the “activity, negative = inhibition” value is -16.1% (inactive).

Consider `CN1CCCCC1CCN1c2ccccc2Sc2ccc(S(C)=O)cc21` (stereo not drawn), for which the “activity, negative = inhibition” value was -21.9% (inactive).

Turning to `CCN(CC)CCNC(=O)c1c(C)[nH]c(/C=C2\C(=O)Nc3ccc(F)cc32)c1C`, the Potency was 12 µM (active).

For `CC(C)(C)C(=O)C(Oc1ccc(Cl)cc1)n1ccnc1` (stereo not drawn), the “activity, negative = inhibition” value is -14.8% (inactive).

As for `CNCCCC1c2ccccc2C=Cc2ccccc21`, the “activity, negative = inhibition” value was -12.6% [at 12.8 µM] (inactive).

For `CN1CCC[C@@H]1Cc1c[nH]c2ccc(CCS(=O)(=O)c3ccccc3)cc12`, the “activity, negative = inhibition” value is -21.9% (inactive).

Consider `CCCn1cnc2c1c(=O)n(CCCCC(C)=O)c(=O)n2C`, for which the “activity, negative = inhibition” value was -3.13% (inactive).

On to `Cc1c(O)cccc1C(=O)N[C@@H](CSc1ccccc1)[C@H](O)CN1C[C@H]2CCCC[C@H]2C[C@H]1C(=O)NC(C)(C)C`, for which the “activity, negative = inhibition” value was -15% (inactive).

Turning to `CN1CCN(C2Cc3ccccc3Sc3ccc(Cl)cc32)CC1` (stereo not drawn), the “activity, negative = inhibition” value was -18.7% (inactive).

Regarding `CCOc1nc2cccc(C(=O)O)c2n1Cc1ccc(-c2ccccc2-c2nn[nH]n2)cc1`, the “activity, negative = inhibition” value was -7.91% (inactive).

The next assay has as its system CP335. The assay is described as above. To be noted: P. falciparum in erythrocytes, SYBR Green DNA, 72 h; series mostly up to 28.7 µM; activity, negative = inhibition: at the top concentration. In a few lines:
as §1
Turning to `Oc1ccc(C(O)CNCCCCCCNCC(O)c2ccc(O)c(O)c2)cc1O` (stereo not drawn), the Potency is 9.53 µM (active).

`COCCOC(=O)C1=C(C)NC(C)=C(C(=O)OC/C=C/c2ccccc2)C1c1cccc([N+](=O)[O-])c1` (stereo not drawn): the Potency was 9.53 µM (active).

Take `CN(C)CCCN1c2ccccc2Sc2ccc(Cl)cc21`: the Potency was 13.5 µM (active).

Consider `CC(CN1c2ccccc2Sc2ccccc21)N(C)C` (stereo not drawn), for which the “activity, negative = inhibition” value is 5.07% (inactive).

As for `OCCN1CCN(CCCN2c3ccccc3Sc3ccc(Cl)cc32)CC1`, the Potency was 2.56 µM (active).

On to `NC1CCN(c2cccc(Cl)n2)CC1`, for which the “activity, negative = inhibition” value was -17.6% (inactive).

Consider `CNC(=O)Oc1ccc2c(c1)[C@]1(C)CCN(C)[C@@H]1N2C`, for which the Potency is 7.57 µM (active).

Regarding `C#CCN(C)Cc1ccccc1`, the “activity, negative = inhibition” value is 2.8% [at 12.8 µM] (inactive).

As for `O=C1c2c(O)cccc2Cc2cccc(O)c21`, the “activity, negative = inhibition” value is 6.3% (inactive).

For the compound `CC(C(O)c1ccc(O)cc1)N1CCC(Cc2ccccc2)CC1` (stereo not drawn), the Potency is 10.7 µM (active).

Turning to `CCN(CC)CCNC(=O)c1c(C)[nH]c(/C=C2\C(=O)Nc3ccc(F)cc32)c1C`, the Potency was 12 µM (active).

As for `CCCn1cnc2c1c(=O)n(CCCCC(C)=O)c(=O)n2C`, the “activity, negative = inhibition” value was 3.81% (inactive).

For `CCOc1nc2cccc(C(=O)O)c2n1Cc1ccc(-c2ccccc2-c2nn[nH]n2)cc1`, the “activity, negative = inhibition” value was -19.8% (inactive).

The subject of another assay is DFO2036. The assay is described as above. Particulars: P. falciparum in erythrocytes, SYBR Green DNA, 72 h; series mostly up to 28.7 µM; activity, negative = inhibition: at the top concentration. The essentials: as §1
As to `NCC(=O)CCC(=O)O`, the “activity, negative = inhibition” value is 2.63% (inactive).

As to `Oc1ccc(C(O)CNCCCCCCNCC(O)c2ccc(O)c(O)c2)cc1O` (stereo not drawn), the “activity, negative = inhibition” value is -80.3% (inactive).

With `CNCCC(Oc1ccc(C(F)(F)F)cc1)c1ccccc1` (stereo not drawn), the “activity, negative = inhibition” value is -19.9% (inactive).

As to `CN(C)CCCN1c2ccccc2Sc2ccc(Cl)cc21`, the “activity, negative = inhibition” value was -28.7% (inactive).

`CC(CN1c2ccccc2Sc2ccccc21)N(C)C` (stereo not drawn): the “activity, negative = inhibition” value is 11.9% (inactive).

With `OCc1cc(C(O)CNCCCCCCOCCCCc2ccccc2)ccc1O` (stereo not drawn), the “activity, negative = inhibition” value is -7.31% (inactive).

For the compound `NC1CCN(c2cccc(Cl)n2)CC1`, the “activity, negative = inhibition” value is -11.6% (inactive).

Consider `CNC(=O)Oc1ccc2c(c1)[C@]1(C)CCN(C)[C@@H]1N2C`, for which the Potency was 2.24 µM (active).

With `C#CCN(C)Cc1ccccc1`, the “activity, negative = inhibition” value is -1.72% [at 12.8 µM] (inactive).

For the compound `CCOC(CN1CCN(CC(C)C(=O)c2ccccc2)CC1)c1ccccc1` (stereo not drawn), the “activity, negative = inhibition” value is -9.15% (inactive).

Regarding `O=C1c2c(O)cccc2Cc2cccc(O)c21`, the “activity, negative = inhibition” value is 4.47% (inactive).

Consider `CN(C)CCN(Cc1ccccc1)c1ccccn1`, for which the “activity, negative = inhibition” value is -30.5% (inactive).

For `CCCCN1CCCC[C@H]1C(=O)Nc1c(C)cccc1C`, the “activity, negative = inhibition” value is -24.3% (inactive).

Take `Cc1ccc2nc(N)[nH]c(=O)c2c1Sc1ccncc1`: the Potency was 10 µM (active).

On to `CN1CCCCC1CCN1c2ccccc2Sc2ccc(S(C)=O)cc21` (stereo not drawn), for which the “activity, negative = inhibition” value was -27.1% (inactive).

Regarding `CCN(CC)CCNC(=O)c1c(C)[nH]c(/C=C2\C(=O)Nc3ccc(F)cc32)c1C`, the Potency is 8.91 µM (active).

In the case of `CC(C)(C)C(=O)C(Oc1ccc(Cl)cc1)n1ccnc1` (stereo not drawn), the Potency was 12.6 µM (active).

As to `CNCCCC1c2ccccc2C=Cc2ccccc21`, the “activity, negative = inhibition” value is -12.8% [at 12.8 µM] (inactive).

As to `CN1CCC[C@@H]1Cc1c[nH]c2ccc(CCS(=O)(=O)c3ccccc3)cc12`, the “activity, negative = inhibition” value was -18.7% (inactive).

On to `CCCn1cnc2c1c(=O)n(CCCCC(C)=O)c(=O)n2C`, for which the “activity, negative = inhibition” value is 10.4% (inactive).

As for `CN1CCN(C2Cc3ccccc3Sc3ccc(Cl)cc32)CC1` (stereo not drawn), the “activity, negative = inhibition” value was -19.4% (inactive).

Consider `CCOc1nc2cccc(C(=O)O)c2n1Cc1ccc(-c2ccccc2-c2nn[nH]n2)cc1`, for which the “activity, negative = inhibition” value is -0.0124% (inactive).
